C1s inh: complement C1s protease inhibitors, primary screen, biochemical, 10-compound mixtures | purified C1s, fluorogenic AMC substrate, pooled mixtures | mean inhibition % of two 10-compound mixtures (stronger effect = higher value), % at 5 µM (by protocol) | 62,000 tested, 0.16% active | AID 538, 2006;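 active = inhibition above 20% in each of the two 10-compound mixture wells holding the compound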;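 also: 0% = enzyme wells lacking compound mixture and 100% = no-enzyme blank wells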
Target sequence (P09871 16-437 limits assumed): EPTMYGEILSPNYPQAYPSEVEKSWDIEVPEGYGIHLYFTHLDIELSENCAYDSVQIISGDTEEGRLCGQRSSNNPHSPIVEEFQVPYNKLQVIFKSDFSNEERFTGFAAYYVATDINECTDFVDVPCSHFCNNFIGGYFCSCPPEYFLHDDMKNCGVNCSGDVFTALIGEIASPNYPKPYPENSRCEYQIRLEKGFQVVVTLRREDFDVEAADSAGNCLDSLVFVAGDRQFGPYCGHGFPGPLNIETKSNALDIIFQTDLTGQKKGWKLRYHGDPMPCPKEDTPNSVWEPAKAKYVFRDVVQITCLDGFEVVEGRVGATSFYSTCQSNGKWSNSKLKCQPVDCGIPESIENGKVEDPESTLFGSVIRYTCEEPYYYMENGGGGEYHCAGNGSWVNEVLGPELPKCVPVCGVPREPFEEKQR
Target sequence (P09871 438-688 limits assumed): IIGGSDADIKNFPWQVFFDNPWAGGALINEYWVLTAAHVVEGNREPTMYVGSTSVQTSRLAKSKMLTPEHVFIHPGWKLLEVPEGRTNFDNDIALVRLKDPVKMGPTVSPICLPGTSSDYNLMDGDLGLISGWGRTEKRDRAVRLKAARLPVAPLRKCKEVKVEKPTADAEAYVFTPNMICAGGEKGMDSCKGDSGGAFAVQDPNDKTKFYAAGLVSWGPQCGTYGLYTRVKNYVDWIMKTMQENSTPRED
CatL block: inhibitors of human cathepsin L, biochemical; purified cathepsin L, fluorogenic substrate, fluorescence; inhibition, %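 (tested at 10 µM)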; 58,000 tested, 0.17% active; AID 460, 2006; in the data active = inhibition above about 45%;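 also: 0% = enzyme with no compound and 100% = no enzyme blank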
CatS inh: inhibitors of human cathepsin S, biochemical, compound mixtures. P25774. recombinant cathepsin S, AMC dipeptide fluorescence, pooled mixtures. inhibition, %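 (tested at 5 µM per compound within 10-compound mixtures)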. 62,000 tested, 0.06% active. AID 501, 2006; in the data active = inhibition above about 32%, passing the limit was not always enough;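 also: 0% = enzyme without compound and 100% = blank without enzyme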
CatG inh: human cathepsin G inhibitors, primary screen, biochemical, pooled compound mixtures, AMC fluorescence; P08311; purified enzyme, AMC-tetrapeptide fluorescence; inhibition, % at 5 µM (by protocol); 62,000 tested, 0.2% active; AID 581, 2007;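 active = inhibition above 20% in each of the two mixture wells holding the compound; inactive = inhibition of 20% or less in either well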;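 also: 0% = enzyme control without mixture and 100% = blank lacking enzyme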
CatB inh: human cathepsin B inhibitors, primary screen, biochemical, fluorogenic substrate; purified cathepsin B, fluorescence; inhibition, %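 (tested at 10 µM)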; 63,000 tested, 0.1% active; in the data active = inhibition above about 21%;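 also: 0% = enzyme with no compound and 100% = no enzyme blank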
CatB mixtures: cathepsin B inhibitors from pooled compounds, primary screen, biochemical, compound mixtures, AMC fluorescence; inhibition, %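 (ten-compound pools at 5 µM per compound and 50 µM total)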; P07858; Purified cathepsin B, AMC dipeptide fluorescence; 62,000 tested, 0.06% active; AID 488, 2006; in the data active = inhibition above about 22%, passing the limit was not always enough;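 also: 0% = enzyme without compound and 100% = no enzyme blank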
An asterisk follows results filed as active; . = no result given. Only some compounds are listed: those with a hit (about 0.54% of all), similar ones and a draw of the others.

SMILES	C1s inh	CatL block	CatS inh	CatG inh	CatB inh	CatB mixtures
COc1ccc(Nc2nc(C)c3ccccc3n2)cc1	0	-6	-3	-1	-7	3
Cn1c(=O)c(=O)n(C)c2cc(S(=O)(=O)N3CCCCCC3)ccc21	19	-5	-5	19	-8	46*
Nc1nncn1C(=O)c1cccs1	14	5	-2	22*	5	3
COc1ccc(O)c(-c2[nH]ncc2C(=O)c2ccccc2C)c1	9	.	9	10	-1	2
CCCN(CCC)C(=O)c1ccc2c(c1)N(Cc1ccccc1)C(=O)CS2=O (stereo unspecified)	-9	.	-3	-2	1	2
COc1ccc(C(=O)SC2=NCCS2)cc1OC	24*	.	-4	13	-1	5
OC(CNCC(c1ccco1)N1CCCCC1)c1ccccc1 (stereo unspecified)	6	-2	12	8	3	3
CSc1nc(-c2ccco2)nn1C(=O)c1ccco1	60*	.	2	23*	-5	6
CCOC(=O)N1CCN(C(=O)CN(c2cccc(C)c2)S(=O)(=O)c2ccc(C)cc2)CC1	58*	8	16	10	4	7
O=C(c1ccc(N2CCOCC2)nc1)N1CCOCC1	5	-9	6	1	2	0
Cc1onc(-c2ccccc2Cl)c1C(=O)N1CCN=C1SCc1cccnc1	-41	11	9	1	9	2
O=C(c1noc2c1CCc1ccccc1-2)N1CCc2ccccc2C1	1	12	-3	30*	-2	3
COc1cccc(-c2cc(C(=O)NCCc3ccccc3)no2)c1	16	15	-2	22*	0	6
Cc1cc(NC(=O)C23CCC(C)(c4nc5cc(Cl)c(Cl)cc5nc42)C3(C)C)no1 (stereo unspecified)	-14	10	32	6	3	5
Cc1ccc(-c2nnc3ccc(SC(C)C(=O)O)nn23)cc1 (stereo unspecified)	-2	3	11	12	7	1
CCNc1ccc(C(=O)OCC)cc1NC(=O)c1cccc(S(=O)(=O)N2CCOCC2)c1	16	10	-2	9	5	6
CCSc1nnc(NC(=O)C2CCCN(S(=O)(=O)c3cnc[nH]3)C2)s1 (stereo unspecified)	-10	1	2	6	-1	4
Nc1nonc1-c1nc2ccccc2n1CC(=O)NC1CCCC1	8	31	-4	10	14	18
CCN1C(=O)c2ccc(-c3nc4ccccc4c(=O)o3)cc2C1=O	12	-2	12	39*	1	2
COCCNC(=O)C(c1ccc(C)o1)N(C(=O)c1snc(C(N)=O)c1N)c1cc(C)cc(C)c1 (stereo unspecified)	-24	5	10	6	8	1
Nc1nonc1-c1nc2ccccc2n1Cc1ccccc1	-26	39	-2	-7	5	43*
COc1ccc(CNC(=O)C2CCN(S(=O)(=O)c3cc(OC)ccc3OC)CC2)cc1	-36	-8	-5	-1	-5	1
Cc1cc(C)c2c(CC(=O)NCc3ccco3)coc2c1	21*	1	8	10	3	5
O=C(CCSc1nccn1Cc1ccccc1)N1CCOCC1	18	11	17	22*	4	6
CCS(=O)(=O)n1nc(-c2ccco2)nc1SC	-115	.	0	4	3	0
CC(C)C(CC(=O)N1CCCCC1)C1CCOC(C)(C)C1 (stereo unspecified)	-11	4	-4	28*	0	32
Cc1ccc(C)c2[nH]c(=O)c(CN(CC3CCCO3)C(=O)NC3CCCCC3)cc12 (stereo unspecified)	12	-4	25	9	1	3
Cc1cccc(-n2nnc(C(=O)Nc3ccc(F)cc3)c2N)c1	25	1	-7	51*	0	2
Cc1ccc(CCNC(=O)C2CCCN(c3nc4ccccc4o3)C2)cc1 (stereo unspecified)	2	23	3	5	-2	-1

Source: PubChem BioAssay
